Compound activity: PubChem, National Center for Advancing Translational Sciences (NCATS)
Rows were chosen to be rich in hits. Some 6.5% of all compounds tested hit in one or more screens of this group.
FMDV inh: blocks foot and mouth disease virus; FMDV antiviral cell-based qHTS; Potency, µM (top dose mostly 57.9 µM), inactives show top-dose activity change, negative = inhibition, usual class: inhibitors; 1.2% of 410,000 active; AID 1159524; calls by dose curve; tested in HEK293T cells; note: read-out not given here; potency is the fitted concentration of half-maximal effect; nearly all actives have a fitted effect of over 45% in size
Marburg entry inh: Marburg virus entry inhibition; Marburg virus pseudotyped entry inhibition, cell reporter; Potency, µM (top dose mostly 37.8 µM), inactives show at the top dose activity change, negative = inhibition, most hits filed as inhibitors; 1.8% of 300,000 active; calls by dose curve; tested in HEK293 cells; note: potency is the fitted concentration of half-maximal effect
HCMV antiviral: human cytomegalovirus inhibition; HFF cells, HCMV-luciferase reporter, 72 h; stronger effect = lower value; activity change, negative = inhibition, % at 57.5 µM; 4.5% of 410,000 active; in the data active = activity change below about -60%; inconclusive = no clear call, values can overlap the other calls; inactive = above about -39%
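After 16 h attachment at 37C, HFF cells received test compound and HCMV-luciferase (1 PFU/cell); reporter luminescence read 72 h later, data normalized against buffer-only and known inhibitor Salinomycin.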
VACV Venus inh: vaccinia inhibition (Venus reporter) | Vaccinia virus Venus reporter expression, fluorescence | Potency, µM (top dose mostly 36.5 µM), inactives show at the highest dose activity change, negative = inhibition, usual class: inhibitors | 0.46% of 330,000 active | AID 720580; calls by dose curve; tested in A549 cells; note: potency is the fitted concentration of half-maximal effect; nearly all actives have a fitted effect of over 30% in size
Lassa entry inh: blocks Lassa virus binding to or entry into cells. Lassa virus pseudotype entry inhibition, cell reporter. Potency, µM (titrated, usually from 37.9 µM), without a hit: at the top dose activity change, negative = inhibition, hits mostly inhibitors. 1.2% of 300,000 active; calls by dose curve; tested in HEK293 cells; note: potency is the fitted concentration of half-maximal effect; nearly all actives have a fitted effect of over 50% in size
Vaccinia mCherry: inhibitors of vaccinia virus infection (mCherry reporter signal) | Potency, µM (titrated, usually from 36.5 µM), for inactives: top-dose activity change, negative = inhibition, actives largely listed as inhibitors | 0.63% of 310,000 active | Vaccinia virus mCherry reporter infection, fluorescence; calls by dose curve; tested in A549 cells; note: potency is the fitted concentration of half-maximal effect; nearly all actives have a fitted effect of over 35% in size
* = called active by the depositor; i = inactive; ? = inconclusive; nt = no result shown; ! = a repeat was not active; [ ] = remark or other dose. % is set by controls: 0 for no effect and ±100 for the full control effect.

SMILES	FMDV inh	Marburg entry inh	HCMV antiviral	VACV Venus inh	Lassa entry inh	Vaccinia mCherry
CCOC(=O)c1sc(NC(=O)CN(CC(C)C)CC(C)C)c(C(=O)OCC)c1C	6%	?	-95*	nt	-20%	nt
O=C(Nc1ccc2c(c1)Cc1cc([N+](=O)[O-])ccc1-2)C(F)(F)F	2%	20%	?	-12%	7%	-17%
CCCCN(C(=O)c1cccc2c(=O)c(C)c(-c3ccccc3)oc12)c1ccccc1	?	?	-63*	nt	12µM*	nt
CCc1cccc(CC)c1NC(=O)c1cccc(NC(=O)c2ccccc2)c1	0%	?	-67*	nt	21%	nt
COc1cccc(-c2nn(C)c3sc(C(=O)NCc4cc(OC)ccc4OC)cc23)c1	?	7%[46.1 µM]	-24	-19%	-33%[46.1 µM]	-27%
CC(C)OCCCNC(=O)c1c(N)n(Cc2cccs2)c2nc3ccccc3nc12	-29%	?	-74*	28µM*	?	nt
CCN(CCCNC(=O)c1cc2c(=O)n(CC)c3ccccc3c2s1)c1ccccc1	-28%	16%[46.1 µM]	-22	-9%	-12%[46.1 µM]	-14%
Cc1ccc(Nc2nc3ccccc3s2)c(C)c1	-37%	8.2µM*	72	-16%	10µM*	?
Cc1ccc(C(C)C)c(OCC(=O)Nc2cc(-c3nc4ccccc4[nH]3)ccc2C)c1	?	?	?	-28%	?	-21%
CN(N=O)c1cc(O)ccc1O	nt	?	nt	nt	16µM*	nt
O=C(CCc1ccccc1)NCc1ccc(F)cc1	25%	-1%[46.1 µM]	15	-12%	1%[46.1 µM]	i
CCOC(=O)c1c(N)n(CCCOC(=O)c2ccco2)c2nc3ccccc3nc12	?	?	-21	10µM*	?	?
C=CCc1cccc(/C=N\n2cnnc2)c1O	nt	38%	nt	nt	nt	nt
COc1ccccc1C(=O)NCCC(=O)N1CCN(c2ccccc2Cl)CC1	?	-3%	3	?	23%	-14%
Cc1cc(Nc2ccccc2C)n2nc(Cc3ccc(Cl)cc3)nc2n1	-20%	-2%[46.1 µM]	-29	3%	-19%[46.1 µM]	-2%
COc1cc2c(cc1OC)C(c1c(O)n(CCc3ccccc3)c(=S)[nH]c1=O)NCC2 (stereo not given)	5%	8%[46.1 µM]	-64*	-9%	11%[46.1 µM]	-14%
C#CCN(Cc1ccccc1)S(=O)(=O)C=C	?	nt	-5	1.6µM*!	nt	?
Cc1[nH]c(=S)c(C#N)c(-c2ccco2)c1C(=O)N(C)C	-2%	nt	-30	nt	nt	nt
CS(=O)(=O)N1CC(=O)N2[C@@H](CO)[C@H](c3ccc(Br)cc3)[C@@H]2C1	nt	nt	9	nt	nt	nt
CC(C)Cn1c(N)c(C(=O)COC(=O)CC23CC4CC(CC(C4)C2)C3)c(=O)n(C)c1=O	13µM*	8.9µM*	-67*	?	1.8µM*	nt
CCN1C(=O)[C@@H]2[C@H]3[C@H](O)[C@H](O)CC(=NOC[C@@H](O)COCc4ccco4)[C@@H]3CC[C@H]2C1=O	nt	-22%[14.2 µM]	nt	nt	nt	nt
CCO[C@H]1OC(C(=O)NCc2ccccc2)=C[C@@H](c2ccc3c(c2)OCO3)[C@@H]1CCCO	-15%	nt	-68*	-24%	nt	i
Cc1ccc(NC(=O)C2CCN(S(=O)(=O)c3cccc(C(F)(F)F)c3)CC2)nc1	-18%	1%	-94*	-19%	-12%	-2%
COc1ccc(COC(=O)N/N=C2\C[C@@H](O)[C@@H](O)[C@@H]3[C@@H]4C(=O)N(c5cccc(Oc6ccccc6)c5)C(=O)[C@@H]4CC[C@@H]23)cc1	nt	9%[14.2 µM]	nt	nt	nt	nt
O=C(Nc1ccc(S(=O)(=O)NCc2ccccc2)cc1)C1CCCCC1	-9%	-3%	0	-15%	0%	-14%
SMILES	FMDV inh	Marburg entry inh	HCMV antiviral	VACV Venus inh	Lassa entry inh	Vaccinia mCherry
Cc1nn(-c2nnc(NC3CCCCC3)nn2)c(C)c1Br	11%	3.5µM*	83	-19%	?	-22%
Cc1ccc(NC(=O)Cc2cc(C(=O)O)c3ccccc3n2)c(C)c1	?	12µM*	?	nt	15µM*	nt
CC(=O)N1CCOc2ccc(S(=O)(=O)N(C)c3ccc(C)cc3)cc21	-13%	nt	0	nt	nt	nt
CC(C)n1nnnc1SCC(=O)c1c(N)n(C2CC2)c(=O)[nH]c1=O	-19%	nt	0	nt	nt	nt
COc1cc(S(=O)(=O)Nc2ccccc2C)ccc1NC(=O)c1ccncc1	52%	-12%[46.1 µM]	-72*	-2%	-16%	-11%
COc1ccc(NC(=O)CN2C(=O)NC3(CCCCCC3)C2=O)cc1Cl	-12%	?	17	-17%	?	0%
CCOC(=O)c1ccc(N2CCOCC2)c(NC(=O)c2c(-c3ccccc3)noc2C)c1	-13%	1.8µM*	-5	-29%	?	-9%
Cc1c(CC(=O)N2CCC(O)CC2)c(=O)oc2cc3c(cc12)CCC1(CCCCC1)O3	-12%	nt	-28	-27%	nt	-11%
CCOC(=O)c1cc2c(=Cc3ccc(N(C)C)cc3)c3ccccc3n2[n+]1C	18µM*	?	-88*	134%	11µM*	162%
COc1ccc(S(=O)(=O)NCc2ccncc2)cc1NC(=O)c1ccccc1C	13%	-27%[46.1 µM]	-26	-2%	-24%	-13%
FC(F)Oc1ccc(-c2csc(NNC3=NCCCCC3)n2)cc1	28µM*	?	-16	-13%	?	-7%
O=C(CCn1c(=O)[nH]c2ccsc2c1=O)N1CCN(c2cccc(Cl)c2)CC1	?	?	7	nt	8%	nt
O=c1[nH]c(C2CCN(S(=O)(=O)/C=C/c3ccccc3)CC2)nc2c1nnn2Cc1ccc(F)cc1	1%	7.9µM*	40	-23%	?	?
O=C(COc1ccc(/C=N/NC(=O)c2cc3ccccc3o2)cc1Cl)Nc1ccccc1	-69%	?	nt	?	8.9µM*	?
Cc1ccc(S(=O)(=O)N(C)c2ccccc2)cc1	-9%	-17%	-24	-6%	4%	-24%
Cc1ccc2nc(SC(C)C(=O)NC3CCCC3)[nH]c2c1 (stereo not given)	-13%	?	-34	3%	0%[46.1 µM]	-12%
O=C(NCCn1cc(SCc2ccc(F)cc2)c2ccccc21)c1ccccc1F	28µM*	?	nt	-9%	-82%	?
Oc1c(C(Nc2nccs2)c2ccc(C(F)(F)F)cc2)ccc2cccnc12 (stereo not given)	?	4.5µM*	0	?	?	7.1µM*
COc1cccc(C(=O)N2c3nc(-c4ccco4)nn3C3(CCCCC3)[C@@H]3CCCC[C@@H]32)c1	-27%	-7%[46.1 µM]	-64*	3%	6%[46.1 µM]	-2%
COc1ccc(C(=O)C2CCCN(C(=O)c3cccc(N(C)C)c3)C2)cc1OC (stereo not given)	-16%	nt	6	nt	nt	nt
COc1ccccc1NC(=O)CCc1nnc2ccc(N3CCC4(CC3)OCCO4)nn12	-10%	15%[46.1 µM]	-31	-18%	1%[46.1 µM]	i
Cn1c(=O)c2[nH]c(Cc3cccc4ccccc34)nc2n(C)c1=O	0%	?	-14	0%	?	-15%
CN(c1ccc(-c2csc(NC(=O)C3CC(=O)N(Cc4ccco4)C3)n2)cc1)S(C)(=O)=O (stereo not given)	22µM*	nt	24	nt	nt	nt
Cc1cccc(C)c1OCC(=O)N(Cc1ccc(Cl)cc1)CC1CCCO1 (stereo not given)	-10%	?	-22	-17%	-14%[46.1 µM]	-16%
Cc1ccccc1Nc1n[nH]c(=S)s1	7%	nt	3	-6%	nt	-2%
COc1cccc(C(=O)N2CCOCC2)c1	6%	-11%[46.1 µM]	-22	-7%	-1%	-3%
